ALDH1A1 block: ALDH1A1 (human) enzyme inhibition | Purified ALDH1A1, NADH fluorescence, propionaldehyde substrate | Potency, µM (series often up to 75.3 µM), most hits filed as inhibitors | actives 7.3% (n = 220,000)
LMNA splice mod: LMNA splicing modulation; HeLa LMNA splicing GFP/RFP minigene ratio, 48 h; Potency, µM (titrated, usually from 46.1 µM), hits mostly inhibitors; actives 0.01% (n = 200,000); AID 1487; active = well fitted inhibition curve with a large enough effect in the signal ratio, with a control signal flat, not every such curve was filed as active; inconclusive = small, poorly fitted or top-dose-only effect, or effect the other way, or a change in a side signal; the % refers to the signal ratio
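Read-out is the ratio of GFP to DsRed2 object intensity, acquired by 488 nm laser-scanning cytometry on HeLa lamin A-EGFP minigene reporter cells. Compound incubation 48 hrs at 37 °C in Opti-MEM with 2% FBS; DMSO 0.5% final.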
IMPase inh: membrane-permeable compound that blocks inositol monophosphatase | 120,000 tested, under 10 active | CHO-M1 cells, IP1 accumulation, HTRF TR-FRET ratio | inhibition (IP1 accumulation), % at 46.1 µM; active = well fitted curve in the direction sought with a large enough effect in the signal ratio, not every such curve was filed as active; inconclusive = small, poorly fitted or top-dose-only effect, or a change in a side signal; inactive = no such curve, though single readings can be large or run the other way; the % refers to the signal ratio;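 also: cells stimulated with carbachol in lithium chloride buffer; higher means more IMPase inhibition seen as more IP1 and lower FRET ratio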
Target sequence (P97697 whole entry, looked up): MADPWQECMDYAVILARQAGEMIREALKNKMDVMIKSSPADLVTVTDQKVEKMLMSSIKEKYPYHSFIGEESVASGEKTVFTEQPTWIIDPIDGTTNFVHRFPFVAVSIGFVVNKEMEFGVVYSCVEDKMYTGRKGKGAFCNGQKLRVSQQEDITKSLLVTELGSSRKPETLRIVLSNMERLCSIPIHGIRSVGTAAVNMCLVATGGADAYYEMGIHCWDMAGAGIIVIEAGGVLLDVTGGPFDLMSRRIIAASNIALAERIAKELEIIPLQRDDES
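CHO-M1 cells (CHO stably expressing M1 receptor), compound up to 46 uM final, stimulated with carbachol (50 uM as added) in buffer with 50mM LiCl, pH 7.4, 30 min at 37C. Cytosolic IP1 read by TR-FRET; AC50 from Hill fits.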
Luc counter: Kinase-Glo luciferase inhibition (counter-screen). actives 0.28% (n = 200,000). Kinase-Glo luciferase, ATP luminescence, 8 min. Q27757. Potency, µM (doses to about 38.3 µM), most hits filed as inhibitors; active = well fitted inhibition curve with a large enough effect; inconclusive = small, poorly fitted or top-dose-only effect; also: nearly all actives have a fitted effect of over 60% in size
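Luminescence was the read-out, taken after 8-minute incubation at ambient temperature. Luciferase turned over luciferin with 10 uM ATP in imidazole pH 7.2 buffer containing KCl, MgCl2, Tween 20 and BSA.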
PNC inhibitor: blocks assembly of the perinucleolar compartment; PC3M PTB-GFP, PNC prevalence imaging, 16 h; hits give low values; activity change (PNC), negative = inhibition, % at 10 µM; actives 3.1% (n = 140,000); AID 2417;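 active = readout at or below -70, meaning at least 70% loss of cells showing the perinucleolar compartment, a nuclear body marking cancer cells; inconclusive = readout between -30 and a set limit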
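PC3M cells stably expressing PTB-GFP, 750–1000 cells/well, treated 16 h at 37 °C with compound (23 nl of library stock), in duplicate. After paraformaldehyde fixation and Hoechst stain, imaged at 20x; PNC prevalence scored by image analysis.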
HPGD block: HPGD (human) dehydrogenase inhibition; purified HPGD, NADH fluorescence kinetic, PGE2 substrate; Potency, µM, hits mostly inhibitors; actives 4.3% (n = 150,000); AID 894
Target sequence (P15428 whole entry, looked up): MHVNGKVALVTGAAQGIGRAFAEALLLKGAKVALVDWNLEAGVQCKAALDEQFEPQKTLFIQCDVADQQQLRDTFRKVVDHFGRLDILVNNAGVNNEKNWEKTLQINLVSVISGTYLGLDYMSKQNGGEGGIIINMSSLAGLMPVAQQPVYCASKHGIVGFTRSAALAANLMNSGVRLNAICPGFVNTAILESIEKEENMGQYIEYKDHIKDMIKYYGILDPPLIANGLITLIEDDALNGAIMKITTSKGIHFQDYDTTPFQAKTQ
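20 nM HPGD preincubated 15 min at room temperature with compound in 50 mM Tris-HCl pH 8, 0.01% Tween 20. Started with 1 mM NAD+ and 30 uM prostaglandin E2; NADH fluorescence (360/450 nm) read 5 times over 30-s intervals, last minus first.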
Large screens that a line does not name were inactive; ! = not confirmed by another sample. This is a sample that favours compounds with a hit; in the whole collection about 10% have one here. Unless noted, calls follow the shape of the dose curve; as a rule, active = well fitted inhibition curve with a large enough effect (not every such curve was filed as active); inconclusive = small, poorly fitted or top-dose-only effect, or another doubt; inactive = no such curve, though single readings can be large or run the other way.

Cc1c(Cl)cccc1-n1ncc(C(=O)Nc2ccc3c(c2)OCCO3)c1C1CCN(C(=O)OC(C)(C)C)CC1	none (no result: ALDH1A1 block, IMPase inh, Luc counter, PNC inhibitor, HPGD block)
O=C1C=C(N2CCCCCC2)C2(CCCCC2)O1	ALDH1A1 block 8.9µM (no result: LMNA splice mod, IMPase inh, PNC inhibitor, HPGD block)
OCC(CO)(CO)N=Cc1c(O)ccc2ccccc12	ALDH1A1 block inconclusive
O=C(CSc1nc(=O)n(Cc2ccco2)c2c1CCC2)Nc1ccccc1C(F)(F)F	none (no result: ALDH1A1 block, IMPase inh, Luc counter, PNC inhibitor, HPGD block)
Cc1ccc(N2CCN(Cc3nnc(-c4ccccc4F)o3)CC2)c(C)c1	none (no result: ALDH1A1 block, LMNA splice mod, Luc counter, PNC inhibitor, HPGD block)
CN1/C(=C/C=N/NC(=O)c2ccc([N+](=O)[O-])cc2)C(C)(C)c2ccccc21	PNC inhibitor inconclusive (no result: IMPase inh)
CCc1nnc(NC(=O)Cn2c(=O)oc3ccccc32)s1	none
CC(C)Oc1ccc(CNC(=O)Cn2c(=O)oc3ccccc32)cc1	HPGD block 20µM
CCOC(=O)c1c(C)[nH]c(C)c1S(=O)(=O)N1CCCC(C(=O)Nc2ccc(OC)c(OC)c2)C1 (stereo not given)	none (no result: ALDH1A1 block, IMPase inh, Luc counter, PNC inhibitor, HPGD block)
COC(=O)c1c(-c2cccs2)csc1NC(=O)c1cccnc1	ALDH1A1 block inconclusive, LMNA splice mod inconclusive, PNC inhibitor -100, HPGD block inconclusive
NC(=O)NNc1cccc(Cl)n1	ALDH1A1 block 35µM (no result: LMNA splice mod, IMPase inh, PNC inhibitor, HPGD block)
CC(=O)Nc1cc(C(=O)NCc2ccco2)ccc1Sc1ccc(F)cc1	LMNA splice mod inconclusive
Cc1cccc(N2CCN(C(=O)Cn3ncc4c([nH]c5ccccc54)c3=O)CC2C)c1 (stereo not given)	none (no result: ALDH1A1 block, IMPase inh, Luc counter, PNC inhibitor, HPGD block)
Nc1ncnc2c1c(I)cn2C1OC(CO)C(O)C1O (stereo not given)	ALDH1A1 block 8.9µM!, LMNA splice mod inconclusive (no result: IMPase inh, PNC inhibitor)
O=C(O)c1cccc(N2C(=O)c3cccc(Oc4ccc(Cl)cc4)c3C2=O)c1	HPGD block 25.1µM (no result: IMPase inh)
CCn1c(=O)cc(SCC(=O)N2CCN(C)CC2)c2ccccc21	PNC inhibitor inconclusive, HPGD block inconclusive
CCOC(=O)NC(=O)/C(C#N)=N/Nc1ccc(F)cc1	none
O=C(NCCCCCNC(=O)c1ccco1)c1ccco1	ALDH1A1 block 28.2µM
O=C(NNS(=O)(=O)c1ccccc1)C1CCN(S(=O)(=O)c2ccc(Cl)cc2)CC1	PNC inhibitor -100.0
Cc1csc(SCc2ccccc2C(=O)O)n1	ALDH1A1 block inconclusive, LMNA splice mod inconclusive
CCN(CC)c1ccc(/C=N/NC(=O)c2cccc(S(=O)(=O)Nc3ccccc3OC)c2)cc1	ALDH1A1 block 10µM (no result: IMPase inh, PNC inhibitor, HPGD block)
Cc1ccc(C(=O)Nc2ccccc2N2CCCCC2)cc1[N+](=O)[O-]	none (no result: LMNA splice mod, IMPase inh, PNC inhibitor, HPGD block)
Oc1ccc2ccccc2c1C=Nc1ccc(N2CCOCC2)cc1	ALDH1A1 block 4.5µM, HPGD block 20µM
O=C(CCSCc1cccc(Cl)c1)NCCC1=CCCCC1	HPGD block inconclusive
CCN(CC)S(=O)(=O)c1ccc2oc(C(=O)N3CCCCCC3)c(C)c2c1	ALDH1A1 block 13µM, LMNA splice mod inconclusive, HPGD block 7.1µM
COc1ccc(S(=O)(=O)NCCSc2ccc(C)cc2)cc1OC	ALDH1A1 block 5µM, LMNA splice mod inconclusive
O=S(=O)(NCC1CCCO1)c1ccc(S(=O)(=O)N2CCc3ccccc3C2)cc1 (stereo not given)	PNC inhibitor -106.9
O=C(c1ccccc1)c1cn[nH]c1-c1ccccc1O	none
COc1ccc(-n2ncc3c(SCC(=O)N4CCN(c5ccccc5OC)CC4)ncnc32)cc1	ALDH1A1 block inconclusive, PNC inhibitor -119
O=C(c1ccccc1Cl)N1CCN(CCc2ccccn2)CC1	none (no result: ALDH1A1 block, IMPase inh, Luc counter, PNC inhibitor, HPGD block)
Cc1nc2c(=O)[nH]c(=S)n(C)c2nc1C	ALDH1A1 block 7.08µM, PNC inhibitor -113.8, HPGD block 10µM (no result: IMPase inh)
CCCN(C(=O)c1ccco1)c1nnc(-c2cccc(C)c2)s1	ALDH1A1 block inconclusive (no result: IMPase inh, PNC inhibitor, HPGD block)
O=[N+]([O-])c1ccccc1Oc1ccccc1Cl	HPGD block 32µM (no result: IMPase inh)
Cc1ccc(S(=O)(=O)Oc2ccc(/C=N/NC(=O)c3nn(C)cc3Cl)cc2)cc1	ALDH1A1 block inconclusive, PNC inhibitor -100.0

High-throughput results as filed in PubChem BioAssay.
